Compounds with a hit are over-represented: about 11% of the library has one in this group of screens.
Tau fluor counter = counter-screen for tau fibril formation inhibitors | tau K18 P301L Alexa594 fluorescence, heparin fibrillization | Potency, µM (highest dose often 57.7 µM) | AID 1463 | 0.93% of 280,000 active; note: nearly all actives have a fitted effect of over 55% in size
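Human tau K18 P301L (15 uM unlabeled, 0.24 uM Alexa 594-labeled) in 100 mM sodium acetate pH 7 with 20 uM heparin, 6 hr at 37 C. ThT 30 uM added, 1 hr ambient; Alexa 594 FP and total fluorescence read at 555/632 nm.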
Sfp inh = blocks B. subtilis Sfp PPTase activity; Biochemical Sfp PPTase activity, qHTS; Potency, µM, hits mostly inhibitors; 3.5% of 310,000 active; Q9F4F7; AID 1490;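 note: the enzyme is Sfp with the accession as filed and its product quenches rhodamine fluorescence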
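Sfp 15 nM + cpd, 15 min RT; start w/ rhodamine-CoA 5 uM, BHQ-2-YbbR 12.5 uM (final); 50 mM Hepes pH 7.6, 10 mM MgCl2, 0.01% NP-40, 0.01% BSA; read 525/598 nm at 0 and 30 min.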
G9a block = blocks human histone lysine methyltransferase G9a. Potency, µM (series often up to 102 µM), hits mostly inhibitors. G9a H3K9 monomethylation, AlphaScreen, 2 h. 8.8% of 350,000 active. Q96KQ7; note: nearly all actives have a fitted effect of over 75% in size
Target sequence (Q96KQ7 913-1193 limits assumed): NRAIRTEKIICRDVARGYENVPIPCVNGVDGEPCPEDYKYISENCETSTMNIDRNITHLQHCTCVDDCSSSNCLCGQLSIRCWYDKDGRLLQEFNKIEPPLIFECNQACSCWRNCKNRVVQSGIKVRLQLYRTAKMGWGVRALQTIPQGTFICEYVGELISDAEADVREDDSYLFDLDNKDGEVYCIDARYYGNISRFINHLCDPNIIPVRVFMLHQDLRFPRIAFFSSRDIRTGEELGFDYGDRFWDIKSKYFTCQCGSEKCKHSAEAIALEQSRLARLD
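Using a bead-based AlphaScreen, monomethylated H3K9 product from 2 h room-temperature reactions (G9a 20 nM, peptide 500 nM, SAM 20 uM) was detected with 0.5 ug/mL rabbit anti-H3K9me1 antibody.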
Tau FP inhib = tau fibrillization inhibition (FP); K18 P301L tau heparin fibrillization, Alexa594 FP, 6 h; Potency, µM (doses to about 57.7 µM), most hits filed as inhibitors; 0.39% of 280,000 active; AID 1468; P10636; note: nearly all actives have a fitted effect of over 55% in size
Target sequence (P10636 561-689 P618L limits assumed): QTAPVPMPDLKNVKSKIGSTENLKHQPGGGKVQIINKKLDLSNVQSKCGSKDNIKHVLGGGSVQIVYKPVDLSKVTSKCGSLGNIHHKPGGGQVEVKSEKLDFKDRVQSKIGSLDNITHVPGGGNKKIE
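Quantitative HTS format: compounds meet 15 uM recombinant K18 P301L tau and Alexa 594-tau tracer in 100 mM sodium acetate pH 7; 20 uM heparin triggers fibrillization at 37 C over 6 hr; FP gives the signal.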
Tau fibril ThT = inhibitors of human tau fibril formation, thioflavin T binding. P10636. recombinant tau K18 P301L (four-repeat tau fragment), heparin-induced fibrillization, ThT fluorescence. 2.1% of 270,000 active. Potency, µM (titrated, usually from 57.4 µM), most hits filed as inhibitors. AID 1460; note: nearly all actives have a fitted effect of over 55% in size
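Heparin-induced fibrillization of the P301L-mutant K18 repeat-domain fragment of human tau was followed by ThT binding in quantitative high-throughput format.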
Coupling enz = inhibits coupling enzyme system, counter-screen for aldolase hits. coupling enzyme system counterscreen, AmpLite Red fluorescence. activity change, negative = inhibition, % at 58.2 µM, hits read low. 0.67% of 290,000 active; in the data active = activity change below about -30%
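Coupling enzymes only (glyceraldehyde-3-phosphate) + compound, at 57.5 uM final, 10 min RT; add substrate/coupling/AmpLite Red mix, 20 min RT; fluorescence ex 525/em 598 nm. Actives flag coupling-system interference.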
Of the large screens only hits and unclear results are named; the others gave an inactive call; ! = not active in a repeat; [ ] = dose if it differs, or a comment. Unless noted, calls come from the whole dose curve; as a rule, active = well fitted curve in the direction sought with a large enough effect; inconclusive = small, poorly fitted or top-dose-only effect, or another doubt; inactive = no such curve, though single readings can be large; an effect the other way counts as inactive or inconclusive.

O=C(Cn1nc2c(cc1=O)CCCC2)Nc1ccccc1C(F)(F)F	none (no result: Sfp inh, Coupling enz)
CC(=O)c1ccc(OCC(O)CN2CCN(S(=O)(=O)c3c(C)c(C)cc(C)c3C)CC2)cc1 (centres undefined)	G9a block 50µM (no result: Tau fluor counter, Tau FP inhib, Tau fibril ThT)
COc1cccc(OC)c1C(=O)Nc1ccc(N2CCCC2)cc1	G9a block 13µM (no result: Tau fluor counter, Tau FP inhib, Tau fibril ThT)
CCCOc1ccc(C(=O)CCN2CCN(C(=O)OCC)CC2)cc1	G9a block 10µM, Tau fibril ThT inconclusive
COc1ccc(-n2ccnc2SCC(=O)NO)cc1	G9a block inconclusive
COc1ccc([N+](=O)[O-])c(S(=O)(=O)c2ccccc2)n1	Sfp inh inconclusive, G9a block 11.2µM, Tau fibril ThT inconclusive
Cc1ccc(NC(=O)CSc2ncccc2C(=O)Oc2cccc([N+](=O)[O-])c2)cc1Cl	Sfp inh inconclusive, G9a block 50µM
N#CC1=C(O)C(c2ccccc2)n2c1nc(=O)c1ccccc12 (centres undefined)	G9a block 25µM
Cc1ccc(NC(=O)c2cc(NC(=O)c3ccccc3C(=O)O)ccc2N2CCCCC2)cc1	G9a block 14µM
Cc1nnsc1NC(=O)OCC(C)C	Tau fibril ThT inconclusive
CSc1nc2c(c(=O)[nH]c(=O)n2C)n1C/C=C(\C)Cl	G9a block 40µM
CC[C@@]12CCCN3CCc4c(n(c5ccccc45)[C@](O)(C(=O)OC)C1)[C@H]32	none
C[C@@H]1[C@H](O)[C@@H](C)/C=C/C=C/C=C/C=C/C=C/C=C/C=C/[C@H](O[C@@H]2O[C@H](C)[C@@H](O)[C@H](N)[C@@H]2O)C[C@@H]2O[C@](O)(C[C@@H](O)C[C@@H](O)[C@H](O)CC[C@@H](O)C[C@@H](O)CC(=O)O[C@H]1C)C[C@H](O)[C@H]2C(=O)O	Sfp inh inconclusive (no result: Tau fluor counter, Tau FP inhib, Tau fibril ThT, Coupling enz)
O=C(Nc1cc(S(=O)(=O)N2CCCCC2)ccc1N1CCCCC1)c1ccncc1	Tau fibril ThT inconclusive
O=C1NCCN(C(=O)CCc2nnc(-c3ccsc3)o2)C1c1ccc(F)cc1 (centres undefined)	none (no result: G9a block)
CN(CCc1ccccn1)C(=O)Nc1ccc(Cl)cc1	none
COc1ccc(-n2nc(C(=O)NCC(=O)NCc3ccc(F)cc3)c3ccccc3c2=O)cc1OC	Sfp inh inconclusive, G9a block inconclusive (no result: Tau fluor counter, Tau FP inhib, Tau fibril ThT)
COc1cccc(Cn2c(=O)n(-c3ccc(Br)cc3F)c(=O)c3sc4ccccc4c32)c1	Tau FP inhib inconclusive (no result: Sfp inh, Coupling enz)
CC(=O)Nc1ccc(-c2nnc(SCC(=O)c3ccc([N+](=O)[O-])cc3)o2)cc1	Tau fluor counter inconclusive, Tau fibril ThT inconclusive (no result: Sfp inh, Coupling enz)
Clc1ccc(-c2cc3ncc4c(n3n2)-c2ccccc2OC4)cc1	Tau FP inhib inconclusive (no result: Sfp inh, Coupling enz)
COc1ccc(C)cc1NC(=O)c1oc2ccc(S(=O)(=O)N3CCC4(CC3)OCCO4)cc2c1C	none (no result: Sfp inh, Coupling enz)
CC(C)C(=O)N[C@H]1CCCN1C(=O)/C=C\c1ccccc1	none (no result: G9a block)
CC(=O)Nc1ccc(S(=O)(=O)NCCNS(=O)(=O)c2ccc(NC(C)=O)cc2)cc1	G9a block inconclusive (no result: Tau fluor counter, Tau FP inhib, Tau fibril ThT)
C=CCNC(=O)COc1ccc(Br)cc1Cl	none
CCCC(c1nnnn1C(C)(C)CC)N1CCN(C(=O)c2ccco2)CC1 (centres undefined)	G9a block 89µM (no result: Tau fluor counter, Tau FP inhib, Tau fibril ThT)
C#CCOCCOCCOCCNc1nc(N2CCN(C(=O)[C@H]([C@@H](C)CC)n3cc(CCCCN)nn3)CC2)nc(N2CCN(C(=O)[C@H](C)n3cc(CCC(=O)O)nn3)CC2)n1	Sfp inh inconclusive, G9a block 79µM
COc1ccc(-n2nnc(C(=O)Nc3ccccc3F)c2N)cc1	none (no result: Sfp inh, Coupling enz)
Cc1ccc(Nc2c(-c3c[nH]c4ccccc34)nc3cc(C)ccn23)cc1	Tau fluor counter 11µM[quencher], G9a block inconclusive, Tau fibril ThT inconclusive (no result: Sfp inh, Coupling enz)
COC(=O)CCCC1=CC2=CC(=O)C(C)(OC(=O)c3cccs3)C(=O)C2=CO1 (centres undefined)	none (no result: G9a block)
Cc1ccc(NC(=O)CN2C(=O)c3ccccc3Sc3ccc(C(=O)N4CCOCC4)cc32)cc1C	none (no result: Sfp inh, Coupling enz)
O=C(CSc1nnc2scc(-c3ccccc3)n12)NCc1ccco1	G9a block 79µM
Cc1oc2c(cc(NS(=O)(=O)c3ccc(C(C)C)cc3)c3ccccc32)c1C(=O)O	G9a block 50µM!, Tau fibril ThT inconclusive

Assay outcomes (PubChem)
